The whole screen tested about 2,100 compounds, of which about 1,100 (52%) were called active. Inconclusive results (about 29%) are left out. So high a share suggests a set chosen from earlier hits. This is one part of the list. Values without a mark were called inactive. Calls come from the whole dose curve; as a rule, active = well fitted inhibition curve with a large enough effect; inconclusive = small, poorly fitted or top-dose-only effect; inactive = no such curve, though single readings can be large or run the other way.
Target: DNA dC->dU-editing enzyme APOBEC-3F (Homo sapiens) (UniProt Q8IUX4)
Sequence (Q8IUX4 whole entry, looked up): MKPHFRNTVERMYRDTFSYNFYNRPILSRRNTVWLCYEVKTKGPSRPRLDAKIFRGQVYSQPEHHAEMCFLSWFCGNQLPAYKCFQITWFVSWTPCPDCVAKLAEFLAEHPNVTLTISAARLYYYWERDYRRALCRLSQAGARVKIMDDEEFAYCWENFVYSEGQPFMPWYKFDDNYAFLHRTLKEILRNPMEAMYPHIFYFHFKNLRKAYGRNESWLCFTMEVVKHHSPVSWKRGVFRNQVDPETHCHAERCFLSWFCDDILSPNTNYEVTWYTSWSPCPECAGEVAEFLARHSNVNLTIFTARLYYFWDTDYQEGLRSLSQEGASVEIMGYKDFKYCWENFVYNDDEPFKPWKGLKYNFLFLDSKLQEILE
Experiment: qHTS for inhibitors of Vif-A3F interactions: Cherry picks counterscreen; note: nearly all actives have a fitted effect of over 65% in size
Conditions: HeLa A3F-eYFP/Vif cells, eYFP fluorescence, 24 h; series mostly up to 46.1 µM; activity, negative = inhibitor: at the top concentration
From the text: The recent discovery and characterization of host restriction factors, which provide a potent defense to invading retroviruses, has provided new targets for antiviral drug development. APOBEC3G (A3G) and APOBEC3F (A3F) are potent cytidine deaminases that block HIV-1 replication; HIV-1 expresses the Vif protein, which counteracts A3G and A3F by binding to them and inducing their proteasomal degradation. The Vif-A3G and Vif-A3F interactions provide two potential targets for development of small molecules which can interfere with the ability of Vif to degrade A3G or A3F. […] To identify inhibitors that can interfere with Vif mediated degradation of A3G and A3F, we have developed Hela cell lines that stably express A3G or A3F tagged with eYFP at the C-terminal end (A3G-eYFP or A3F-eYFP, respectively) and Vif. In the absence of an inhibitor, Vif induces degradation of A3G-eYFP and A3F-eYFP, and the cells are not fluorescent. In the presence of an inhibitor, it is expected that Vif will be unable to degrade A3G-eYFP and/or A3F-eYFP, resulting in an increase in yellow fluorescence. In this counterscreen assay, Vif A3F was screened against the cherry picks ordered from the MLSMR. NIH Chemical Genomics Center [NCGC] NIH Molecular Libraries Probe Centers Network [MLPCN] MLPCN Grant: MH093245 Assay Submitter (PI): Vinay Pathak, National Cancer Institute
A3F-Vif cells were harvested from T225 flask and resuspended in phenol free OPTI-MEM medium with 5% FBS. Then 5 uL of 140,000 cells/mL resuspended cells was dispensed into each well of low base Aurora COC 1,536-well plates (black walled, clear bottom) using a Multidrop Combi dispenser. After overnight culture at 37 deg C with 5% CO2, a total of 23 nL of compounds at 5 selected concentrations from the NPC or positive control (2 mM stock of MG132) in DMSO was transferred to each well of the assay plate using a pintool (Kalypsys, San Diego, CA), and the plates were further incubated at 37 deg C with 5% CO2 for 24 hours. After that, the plates were measured on Acumen Explorer (TTP Lab Tech). The fluorescence was detected by 488 nm/Ex and […].
% is set by controls: 0 for no effect and ±100 for the full control effect; potency is the fitted concentration of half-maximal effect.

`Cc1cc(N2CCCC2)ccc1C=C(C#N)C#N` was tested. Which Potency did it give?
Its Potency is 20.6 µM (active).

How did the Potency turn out when `CN1C(=O)/C(=C/c2ccc(N3CCCCCC3)o2)C(=O)NC1=S` was run?
Its Potency is 4.44 µM (active).

How did the “activity, negative = inhibitor” value turn out when `COCCCNC(=O)c1c(NC(=O)c2ccco2)n(Cc2ccccc2)c2nc3ccccc3nc12` was run?
The value was -8.65% [at 36.9 µM].

Which Potency does the source give for `CCCCn1c(O)c(/C=C2/C=CC=N2)c(=O)[nH]c1=O` here?
The Potency was 12.5 µM (active).

`CC(C)c1ccc(N2C(=O)NC(=O)/C(=C\C=C\c3ccco3)C2=O)cc1` was tested. Which Potency did it give?
The Potency was 17.7 µM (active).

How did the Potency turn out when `CCOc1ccc(CNC(=O)c2cccc(Nc3nc4ccccc4n4nnnc34)c2)cc1OC` was run?
Its Potency is 16.4 µM (active).

Which Potency does the source give for `NC(=Nc1ccccc1)NN=Cc1c[nH]c2ccccc12` here?
Its Potency is 3.14 µM (active).

Which Potency does the source give for `CCCCNC(=O)/C(C#N)=c1\s/c(=C\c2ccccc2OC(F)F)c(=O)n1CCCOC` here?
The Potency was 9.2 µM (active).

With `CC(=O)Nc1cccc(-c2ccnc3c2CC(C(=O)NCc2ccco2)O3)c1` (configuration not stated) as the compound, how does the Potency read?
Its Potency is 4.44 µM (active).

`CCN(CC)c1ccc2c(cc1=O)[C@@H](NC)CCc1cc(OC)c(OC)c(OC)c1-2` was tested. Which Potency did it give?
The Potency was 1.4 µM (active).

With `COc1ccc(-n2c(/C=C/c3ccc(O)c(OC)c3)nc3ccccc3c2=O)cc1` as the compound, how does the Potency read?
The Potency was 16.4 µM (active).

`C=CCn1c(O)c(C(C)=Nc2ccc(N(CC)CC)cc2)c(=O)[nH]c1=O` was tested. Which Potency did it give?
The Potency was 11.2 µM (active).

How did the Potency turn out when `CN(C)c1ccc(C(=O)c2ccc(N(C)C)cc2)cc1` was run?
The Potency was 0.994 µM (active).

With `Cc1cc(/C=C2\C(=O)NC(=O)N(c3ccc(Br)cc3)C2=O)c(C)n1C` as the compound, how does the “activity, negative = inhibitor” value read?
The value was -29.9% [at 36.9 µM].

For `COc1ccc(-c2ccc(OC)c(OC)c2OC)cc1`, which Potency is on record?
Its Potency is 3.96 µM (active).

How did the Potency turn out when `O=c1[nH]c(CN2CC=C(c3ccccc3)CC2)nc2scc(-c3ccccc3)c12` was run?
The Potency was 18.4 µM (active).

For `CCN(CC)c1ccc(/C=C2\C(=O)NC(=S)N(c3ccc(OC)cc3OC)C2=O)o1`, which Potency is on record?
Its Potency is 23.1 µM (active).

Which Potency does the source give for `CC1=CC(=Cc2sc3ccccc3[n+]2C)C=C(C)O1` here?
The Potency was 10.3 µM (active).

`COCCCn1c(=O)/c(=C\c2ccccc2OC(F)F)s/c1=C(/C#N)C(=O)NCCOC` was tested. Which Potency did it give?
The Potency was 18.4 µM (active).

Which “activity, negative = inhibitor” value does the source give for `Cc1cccc(CN2CCCC(C(=O)c3cccc(OC(C)C)c3)C2)n1` (configuration not stated) here?
Its value is 24.3%.

For `Cc1ccc(N2C(=O)NC(=O)/C(=C\C=C\c3ccco3)C2=O)cc1C`, which Potency is on record?
The Potency was 5.8 µM (active).

For `O=C1NC(=S)SC1=Cc1ccc(N(CCCl)CCCl)cc1`, which Potency is on record?
Its Potency is 17.7 µM (active).

`Cn1cccc1/C=C1\C(=O)NC(=O)N(Cc2ccccc2Cl)C1=O` was tested. Which Potency did it give?
The Potency was 13 µM (active).

How did the Potency turn out when `CC(C)c1ccc(N2C(=O)NC(=O)/C(=C/C=C/c3ccco3)C2=O)cc1` was run?
The Potency was 14 µM (active).

How did the “activity, negative = inhibitor” value turn out when `CCC(C)N1C(=O)/C(=C\c2ccc(N3CCCCCC3)cc2)C(=O)NC1=S` (configuration not stated) was run?
Its value is -21.5%.

Which Potency does the source give for `CN1C(=O)C(=Cc2ccc(N3CCCCC3)o2)C(=O)N(C)C1=S` here?
Its Potency is 3.66 µM (active).

How did the Potency turn out when `O=C1NC(=O)N(c2ccc3c(c2)OCO3)C(=O)/C1=C/c1ccc(N2CCCCC2)o1` was run?
The Potency was 20.6 µM (active).

With `Cc1ccccc1-n1c(/C=C/c2ccc(N(C)C)cc2)nc2ccccc2c1=O` as the compound, how does the Potency read?
The Potency was 4.11 µM (active).

How did the Potency turn out when `CCS(=O)(=O)N1N=C(c2cccc(NS(C)(=O)=O)c2)CC1c1ccccc1` (configuration not stated) was run?
Its Potency is 23.1 µM (active).

Which Potency does the source give for `CN(C)c1ccc(/C=C/C=C2/C(=O)NC(=O)N(c3ccccc3)C2=O)cc1` here?
The Potency was 23.1 µM (active).

With `O=c1c2ccccc2nc(/C=C/c2ccc([N+](=O)[O-])o2)n1-c1ccc(O)cc1` as the compound, how does the Potency read?
The Potency was 11.2 µM (active).

Which “activity, negative = inhibitor” value does the source give for `COc1ccccc1-n1c(/C=C/c2ccc(O)cc2)nc2ccccc2c1=O` here?
The value was 38.4%.

`CN1C(=O)C(=Cc2ccc(N3CCOCC3)o2)C(=O)N(C)C1=S` was tested. Which Potency did it give?
The Potency was 8.2 µM (active).

Which Potency does the source give for `CN1/C(=C\C=C2C(=O)NC(=O)NC2=O)C(C)(C)c2ccccc21` here?
Its Potency is 4.11 µM (active).

How did the Potency turn out when `CCN(CC)c1ccc(C=C2C(=O)N(C)C(=S)N(C)C2=O)o1` was run?
Its Potency is 0.314 µM (active).

With `O=C1NC(=O)N(c2ccc3c(c2)OCO3)C(=O)/C1=C\c1ccc(N2CCCCC2)o1` as the compound, how does the Potency read?
Its Potency is 18.4 µM (active).

`Cc1cccc(-n2c(/C=C/c3ccc([N+](=O)[O-])o3)nc3ccccc3c2=O)c1` was tested. Which Potency did it give?
The Potency was 8.2 µM (active).

`O=Cc1c(C(=O)O)n(Cc2ccc(Cl)cc2)c2ccccc12` was tested. Which Potency did it give?
Its Potency is 13 µM (active).

How did the Potency turn out when `COc1cc(C2C(C#N)=C(N)Oc3cc(O)ccc32)cc(OC)c1OC` (configuration not stated) was run?
The Potency was 3.53 µM (active).

`CN1CCN(c2ccc(/C=C3\C(=O)NC(=S)N(c4cccc(Br)c4)C3=O)o2)CC1` was tested. Which Potency did it give?
The Potency was 23.1 µM (active).

For `COC(=O)C1=C(C)N(Cc2ccco2)C(=O)/C1=C\c1ccc(N(C)C)cc1`, which Potency is on record?
The Potency was 6.51 µM (active).

How did the Potency turn out when `CN1C(=O)/C(=C\c2ccc(N3CCCCC3)o2)C(=O)NC1=S` was run?
The Potency was 17.7 µM (active).

How did the Potency turn out when `O=[N+]([O-])c1ccc(N2CCOCC2)c2c1no[n+]2[O-]` was run?
Its Potency is 15.8 µM (active).

With `COc1cccc(C2=CC(c3cc(Br)ccc3F)n3nnnc3N2)c1` (configuration not stated) as the compound, how does the Potency read?
Its Potency is 1.46 µM (active).

How did the Potency turn out when `C=C1C(=O)OC2C1CCC(C)C1(O)C=CC(=O)C21C` (configuration not stated) was run?
The Potency was 5.59 µM (active).

`Cc1c(Cl)cccc1NC(=O)c1oc2ccc(S(=O)(=O)N3CCC4(CC3)OCCO4)cc2c1C` was tested. Which Potency did it give?
The Potency was 16.4 µM (active).

For `N#CC1=C(N)Oc2c(c(=O)sc3ccccc23)C1c1cccnc1` (configuration not stated), which Potency is on record?
The Potency was 3.14 µM (active).

Which Potency does the source give for `O=c1[nH]c(=O)n(Cc2ccccc2Cl)c(O)c1/C=C1/C=CC=N1` here?
Its Potency is 18.4 µM (active).

With `Cc1cccc(-n2c(/C=C/c3c(C)[nH]c4ccccc34)nc3ccccc3c2=O)c1` as the compound, how does the Potency read?
Its Potency is 18.4 µM (active).

How did the Potency turn out when `Cc1cc(N(CCCl)CCCl)ccc1C=Cc1ccncn1` was run?
Its Potency is 16.4 µM (active).

With `CCN(CC)c1ccc(/C=C2\C(=O)NC(=S)N(C)C2=O)o1` as the compound, how does the Potency read?
Its Potency is 0.559 µM (active).

How did the Potency turn out when `CC(=O)O[C@@]12CO[C@@H]1C[C@H](OC1OCC(O)C(O)C1O)[C@@]1(C)C(=O)[C@H](O)C3=C(C)[C@@H](OC(=O)[C@H](O)[C@@H](NC(=O)c4ccccc4)c4ccccc4)C[C@@](O)([C@@H](OC(=O)c4ccccc4)C12)C3(C)C` (some centres not stated) was run?
Its Potency is 4.44 µM (active).

For `COc1ccc(-n2cnc3cc(C(=O)N4CCC5(CC4)OCCO5)ccc32)cc1`, which Potency is on record?
Its Potency is 17.7 µM (active).

For `Cc1cccc(-n2c(O)c(/C=C/C=Nc3ccccc3)c(=O)[nH]c2=O)c1`, which Potency is on record?
The Potency was 4.61 µM (active).

`O=C1NC(=O)N(Cc2ccc(F)cc2)C(=O)/C1=C\C=C\c1ccco1` was tested. Which Potency did it give?
Its Potency is 23.1 µM (active).

`CCN(CC)c1ccc(N=Cc2c(O)n(Cc3ccccc3)c(=O)[nH]c2=O)cc1` was tested. Which Potency did it give?
The Potency was 20.6 µM (active).

For `CCCCn1c(O)c(C(=O)/C=C/c2c[nH]c3ccccc23)c(=O)[nH]c1=O`, which Potency is on record?
Its Potency is 17.7 µM (active).

`CCN(CC)c1ccc(N=Cc2c(O)n(CCC3=CCCCC3)c(=O)[nH]c2=O)cc1` was tested. Which Potency did it give?
The Potency was 16.4 µM (active).

`CN1C(=O)C(=Cc2ccc(N3CCOCC3)o2)C(=O)N(C)C1=O` was tested. Which Potency did it give?
Its Potency is 6.51 µM (active).

For `CC/C(=N\NC(=O)c1ccccc1O)c1c(O)n(Cc2ccccc2)c(=O)[nH]c1=O`, which Potency is on record?
The Potency was 18.4 µM (active).

How did the Potency turn out when `Nc1ccc2c3c(cccc13)-c1ccccc1-2` was run?
The Potency was 4.61 µM (active).

How did the Potency turn out when `CC(=O)OC1C2(CC3N4C(=O)C5(CO)SSC4(CC31O)C(=O)N5C)OC(C)C(C)(C)C2=O` (configuration not stated) was run?
Its Potency is 3.53 µM (active).

Source: PubChem BioAssay AID651815 (National Center for Advancing Translational Sciences (NCATS), 2012)
